# Data published in PubChem BioAssay AID504863 (Sanford-Burnham Center for Chemical Genomics, 2011).
# This is one part of the list. Unmarked numbers belong to inactive results.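 Rule for the calls: active = inhibition averaging 50% or more, tested at 20 µM; inactive = the rest.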
# System: diaphorase (Clostridium kluyveri)
# Assay: diaphorase inhibitors and chemical oxidizers, confirmation, counter-screen for P. falciparum G6PD inhibitor project, biochemical, fluorescence intensity, 30 µM NADPH (AID 504863);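 note: 0% = DMSO with enzyme and 100% = DMSO wells lacking diaphorase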
# Settings: Diaphorase/resazurin coupled assay, resorufin fluorescence, at 20 µM, stronger effect = higher value
smiles,measurement,value
O=C1NC(=O)N(c2ccccc2)C(=O)/C1=C/c1ccc([N+](=O)[O-])s1,inhibition,20.5%
